Experimental findings from PubChem BioAssay (NCI) are described below.

Holding throughout (assay): NCI-60 one-dose screen, 48 h (100 = growth as untreated, 0 = no growth, -100 = all killed)
Common to all, as to conditions: 10 µM

Test [1] relates to DU-145 prostate.
Test [2] concerns K-562 leukemia.
Test [3] has as its system MALME-3M melanoma.
For test [4], the system named is MDA-MB-231 breast.
In test [5] the test system is RXF 393 renal.
The subject of test [6] is SF-268 CNS.
In test [7] the test system is SF-295 CNS.
The subject of test [8] is SF-539 CNS.
Test [9] has as its system UACC-257 melanoma.
The subject of test [10] is M14 melanoma.
In test [11] the test system is HCT-15 colon.
The test system of test [12] is HT29 colon.
Test [13] deals with SNB-75 CNS.
The test system of test [14] is SNB-19 CNS.
The test system of test [15] is U251 CNS.
Test [16] concerns PC-3 prostate.
The test system of test [17] is SK-MEL-5 melanoma.
Test [18] deals with UACC-62 melanoma.
In test [19] the test system is LOX IMVI melanoma.
In test [20] the test system is SK-MEL-28 melanoma.

Compounds without any hit were thinned out: in the full panel of roughly 83,000, 20% have a hit.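 Results are percent growth after 48 hours of single-concentration exposure. 100 means growth as in untreated cells, lower positive values show inhibition; negative values down to -100 show cell death.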 A number with no mark means an inactive call. Active and inactive are the calls of the source. The calls were made as follows: active = growth percent below 10; inactive = the rest.

Consider `CCC(OC(=O)CC(C)C)c1ccccc1` (stereo not given), for which the growth was 103% in test [1]; 99.6% in [2]; 110% in [3]; 106% in test [4]; 98.2% in test [5]; 93.7% in test [6]. Also, the growth in [7] was 94.7%; in test [8], 98.4%; in test [9], 80.6%; in test [10], 102%; in [11], 101%; in test [12] it was 93.6%. For the same compound, the growth was 91.1% in test [13]; 105% in [14]; 86.9% in test [15]; 94.8% in test [16]; 100% in [17]; 102% in test [18]. Besides, the growth in test [19] was 96.1%; in test [20] it was 106%.
Consider `CN(C)Cc1cccs1`, for which the growth was 111% in test [1]; 109% in test [2]; 96.7% in [3]; 90.4% in [4]; 99.3% in [5]; 95.2% in test [6]. The growth in [7] was 100%; in [8], 96.1%; in [9], 96.9%; in [10] it was 94.8%; in test [11] it was 106%; in test [12], 104%. Also, the growth was 93.9% in test [13]; 98.9% in test [14]; 95.9% in [15]; 70.3% in [16]; 90% in [17]; 95.4% in test [18]. Moreover, the growth in test [19] was 93.1%; in [20], 102%.
`Clc1cc(Cl)c(OCCCCCCN2CCNCC2)c(Cl)c1`: the growth in [1] is 67.1%; in test [2], -43.6% (active); in test [3], 50.1%; in test [4], -8.55% (active); in test [5], 24.1%; in test [6], 55.3%. Further, the growth in test [7] is -37.8% (active); in [8], 49%; in test [9], -1.75% (active); in test [10], -43.9% (active); in [11] it was -32% (active); in test [12], -34.1% (active). The growth is 52.7% in test [13]; 49.8% in test [14]; 8% (active) in [15]; 46.1% in test [16]; -15.6% (active) in [17]; -54.4% (active) in [18]. The figures for the growth in test [19] and in test [20] were -66.2% (active) and -12.6% (active), respectively.
Consider `Cc1cc(C)c(/C=C2\C(=O)Nc3ccc(NC(=O)CCCCCCC(=O)NO)cc32)[nH]1`, for which the growth in [1] is 19.3%; in [2] it was 22.7%; in [3] it was 18.7%; in [4], 12%; in test [5], 19.1%; in [6], 22.8%. Besides, the growth was 30% in test [7]; 15% in test [8]; 0.0206% (active) in test [9]; 18.4% in [10]; 86% in test [11]; 11.4% in test [12]. In addition, the growth in [13] was -1.02% (active); in test [14], 31.2%; in [15], 4% (active); in [16] it was 5.9% (active); in [17], 6.38% (active); in test [18] it was -12.3% (active). Also, the growth in test [19] is 7.92% (active); in [20], 24%.
As for `CCOC(=O)c1sc(Nc2ncccn2)nc1-c1ccccn1`, the growth in test [1] was 92.3%; in test [2] it was 108%; in test [3] it was 107%; in [4] it was 86.7%; in test [5], 104%; in test [6], 80.6%. In addition, the growth in [7] is 84.2%; in test [8] it was 99.3%; in test [9], 100%; in [10] it was 81.9%; in test [11], 50.8%; in [12] it was 99.6%. Besides, the growth in test [13] was 108%; in test [14], 91.5%; in [15] it was 73.2%; in test [16] it was 86.3%; in test [17], 83.2%; in test [18] it was 97.6%. Further, the growth in [19] is 79.9%; in test [20] it was 94.7%.
With `O=C(O)c1ccc(CNc2ccc(C(=O)CCl)cc2)cc1`, the growth is 101% in [1]; 92.1% in [2]; 111% in [3]; 104% in [4]; 78.4% in [5]; 109% in [6]. Moreover, the growth in test [7] was 86.1%; in [8], 102%; in test [9], 75%; in test [10], 105%; in test [11] it was 94.9%; in [12] it was 96.4%. For the same compound, the growth in [13] was 93.1%; in test [14] it was 103%; in test [15], 93.8%; in test [16] it was 91.9%; in test [17], 97.9%; in test [18] it was 95.3%. Besides, the growth in [19] was 77.9%; in test [20], 95.2%.
As to `C=CCn1c(C)nc2cc(Nc3nc(Nc4ccc5nc(C)n(CC=C)c5c4)c4ccccc4n3)ccc21`, the growth is -96% (active) in test [1]; -27.7% (active) in [2]; -68.3% (active) in test [3]; -85.8% (active) in [4]; -97.4% (active) in test [5]; -69.8% (active) in test [6]. Also, the growth was -86.6% (active) in test [7]; -95.8% (active) in test [8]; -79.8% (active) in test [9]; -88% (active) in test [10]; -76.2% (active) in [11]; -69.4% (active) in test [12]. The growth in test [13] was -96.7% (active); in [14] it was -66.1% (active); in test [15], -90.7% (active); in [16], -91.7% (active); in test [17], -95.2% (active); in [18], -83.3% (active). The growth in [19] is -83.3% (active); in [20] it was -88% (active).
For `COc1ccc(C2=NNC(c3sc(Cl)nc3Cl)C2)cc1` (stereo not given), the growth in test [1] was 86.6%; in test [2], 7.31% (active); in test [3], 74.3%; in test [4] it was 67.3%; in [5], 71.7%; in test [6], 73%. The growth in test [7] was 102%; in [8], 110%; in test [9] it was 94%; in test [10] it was 59.7%; in [11], 34.2%; in [12], 85.9%. The growth is 101% in [13]; 95.6% in test [14]; 93.7% in test [15]; 89.6% in test [16]; 54.6% in test [17]; 96% in [18]. The growth in test [19] was 9.86% (active); in test [20], 98.9%.
